Results reported in PubChem BioAssay (NCI).
“And” between values parts separate entries of the source, which are not always exact repeats. Equal entries are not always repeated. About 79,000 compounds went through this panel and 15% of them were active in at least one assay; those are over-represented in the sample as a whole. A structure can be active in one record and inactive in another. The source made the active and inactive calls. Cut-off read from the data, not from the text of the source: active = growth inhibition above about 70%; inactive = the rest.

Tests used:
[1] = NCI Yeast Anticancer Drug Screen. Data for the rad52 strain (AID 147);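 note: 0% = growth of vehicle-treated control cultures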; conditions: S. cerevisiae rad52 mutant growth inhibition, stronger effect = higher value
How it was run: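 The repair-mutant yeast strain was incubated with compounds, then growth was read and inhibition derived relative to vehicle.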

[2] = NCI Yeast Anticancer Drug Screen. Data for the wt1 strain (AID 149);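 note: 0% = growth of vehicle-treated wt1 cultures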; conditions: S. cerevisiae wt1 strain (SPY 50644) growth inhibition, stronger effect = higher value
How it was run: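 Measured: growth of wt1 yeast under compound versus vehicle treatment, reported as inhibition.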

[3] = NCI Yeast Anticancer Drug Screen. Data for the rad50EPP+ strain (AID 151);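 note: 0% = growth of vehicle-treated control cultures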; conditions: S. cerevisiae rad50 mutant strain, stronger effect = higher value
How it was run: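 Vehicle-normalised growth inhibition; rad50EPP+ yeast strain, altered in DNA damage repair, compound-treated.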

[4] = NCI Yeast Anticancer Drug Screen. Data for the mgt1 strain (AID 153); conditions: S. cerevisiae mgt1 mutant growth inhibition, stronger effect = higher value
How it was run: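 Vehicle-normalized growth inhibition is determined in mgt1 yeast, a strain selected for a defined alteration in DNA repair or cell cycle control.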

[5] = NCI Yeast Anticancer Drug Screen. Data for the rad50 strain (AID 155);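 note: 0% = growth of vehicle-only cultures of the same strain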; conditions: S. cerevisiae rad50 strain growth inhibition, stronger effect = higher value
How it was run: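 Growth of the mutant yeast was measured after compound exposure and referenced to vehicle-treated cultures.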

[6] = NCI Yeast Anticancer Drug Screen. Data for the mec2-1 strain (AID 157); conditions: S. cerevisiae mec2-1 strain, stronger effect = higher value
How it was run: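 Mutant yeast (mec2-1) grown with compound; growth inhibition relative to vehicle control reported.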

[7] = NCI Yeast Anticancer Drug Screen. Data for the rad14 strain (AID 159);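 note: 0% = growth of vehicle-treated control cultures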; conditions: S. cerevisiae rad14 strain growth inhibition, stronger effect = higher value
How it was run: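 Here, inhibition of yeast growth was measured after compound exposure, using a strain with a genetic defect in DNA damage repair and vehicle-treated cultures as the reference.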

[8] = NCI Yeast Anticancer Drug Screen. Data for the sgs1 mgt1 strain (AID 161);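 note: 0% = growth of cultures given vehicle only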; conditions: S. cerevisiae sgs1 mgt1 strain, stronger effect = higher value
How it was run: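 Growth of a repair-deficient yeast mutant was monitored after compound treatment and expressed as inhibition relative to vehicle-treated cultures.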

[9] = NCI Yeast Anticancer Drug Screen. Data for the CLN2oe strain (AID 163);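 note: 0% = growth of vehicle-only control cultures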; conditions: S. cerevisiae CLN2oe strain, stronger effect = higher value
How it was run: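 Compounds are applied to yeast harbouring a defined cell-cycle control change; reduced growth compared with vehicle-treated controls gives the value.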

[10] = NCI Yeast Anticancer Drug Screen. Data for the cln2 rad14 strain (AID 165);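 note: 0% = growth equal to vehicle treated cultures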; conditions: S. cerevisiae cln2 rad14 strain, stronger effect = higher value
How it was run: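 Readout is yeast growth inhibition versus vehicle-treated controls, using a strain with cln2 and rad14 alterations exposed to compound.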

[11] = NCI Yeast Anticancer Drug Screen. Data for the wt2 strain (AID 169);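 note: 0% = growth of vehicle-treated yeast cultures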; conditions: S. cerevisiae wt2 strain growth inhibition, stronger effect = higher value
How it was run: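 Against vehicle-treated controls, the growth of yeast exposed to each compound was compared, and the inhibition was recorded.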

[12] = NCI Yeast Anticancer Drug Screen. Data for the mlh1 strain (AID 171);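 note: 0% = growth of vehicle-treated control cultures of the same strain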; conditions: S. cerevisiae mlh1 strain growth inhibition, stronger effect = higher value
How it was run: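 Measured: yeast growth. Reference: vehicle-treated controls. Organism: strain with a defined alteration affecting DNA damage repair or cell cycle control, treated with compound.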

[13] = NCI Yeast Anticancer Drug Screen. Data for the sgs1 strain (AID 173);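 note: 0% = growth of vehicle-only control cultures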; conditions: S. cerevisiae sgs1 mutant, stronger effect = higher value
How it was run: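 Each compound was added to cultures of the altered yeast strain. Growth was recorded, and inhibition was derived by comparison with vehicle controls.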

[14] = NCI Yeast Anticancer Drug Screen. Data for the mlh1 rad18 strain (AID 175); conditions: S. cerevisiae mlh1 rad18 strain growth inhibition, stronger effect = higher value
How it was run: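 Genetically defined yeast (DNA repair-deficient) exposed to compounds; growth inhibition determined relative to vehicle.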

[15] = NCI Yeast Anticancer Drug Screen. Data for the rad18 strain (AID 177); conditions: S. cerevisiae rad18 mutant growth inhibition, stronger effect = higher value
How it was run: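 Vehicle-treated cultures served as the baseline for scoring compound-induced growth inhibition in DNA-repair-mutant yeast.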

[16] = NCI Yeast Anticancer Drug Screen. Data for the bub3 strain (AID 167); conditions: S. cerevisiae bub3 mutant strain, stronger effect = higher value
How it was run: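 Whole-cell yeast assay. The mutant strain was incubated with compounds, and growth inhibition was determined by comparison with vehicle-treated cells.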

[17] = at 5.0 µM (retest, dose inferred, filed as 0.5)
[18] = at 50.0 µM (retest, dose inferred, filed as 5.0)

Measured: growth inhibition

O=P(CCCCP(=O)(c1ccccc1)c1ccccc1)(c1ccccc1)c1ccccc1.[Cl][Sn]([Cl])([c]1ccccc1)[c]1ccccc1
active: [1]; at 11.0 µM 74% | [1]; at 33.0 µM 96% | [1]; at 100.0 µM 97% | [2]; at 33.0 µM 93% | [2]; at 100.0 µM 96% | [4]; at 11.0 µM 74% | [4]; at 33.0 µM 96% | [4]; at 100.0 µM 97% | [5]; at 11.0 µM 82% | [5]; at 33.0 µM 97% | [5]; [18] 98% | [5]; at 50.0 µM 85.7% | [5]; at 100.0 µM 97% | [6]; at 11.0 µM 70% | [6]; at 33.0 µM 95% | [6]; [18] 98% | [6]; at 50.0 µM 87.8% | [6]; at 100.0 µM 96% | [7]; at 11.0 µM 78% | [7]; at 33.0 µM 94% | [7]; at 100.0 µM 96% | [8]; [17] 83% | [8]; [18] 98% | [8]; at 50.0 µM 87.3% | [9]; at 33.0 µM 91% | [9]; at 100.0 µM 95% | [10]; [18] 97% | [10]; at 50.0 µM 81.8% | [11]; at 33.0 µM 92% | [11]; at 100.0 µM 96% | [12]; at 11.0 µM 80% | [12]; at 33.0 µM 96% | [12]; at 100.0 µM 97% | [13]; at 33.0 µM 96% | [13]; at 100.0 µM 97% | [14]; [17] 84% | [14]; [18] 96% | [14]; at 50.0 µM 89.5% | [15]; at 11.0 µM 82% | [15]; at 33.0 µM 95% | [15]; at 100.0 µM 96%
inactive: [1]; at 1.2 µM -4% | [1]; at 3.7 µM 26% | [2]; at 1.2 µM -6% | [2]; at 3.7 µM 3% | [2]; at 11.0 µM 26% | [3]; at 1.2 µM 8% | [3]; at 3.7 µM -1% | [3]; at 11.0 µM 2% | [3]; at 33.0 µM 14% | [3]; at 100.0 µM 15% | [4]; at 1.2 µM 13% | [4]; at 3.7 µM 24% | [5]; at 1.2 µM 26% | [5]; at 3.7 µM 24% | [5]; [17] 66% | [6]; at 1.2 µM 11% | [6]; at 3.7 µM 22% | [6]; [17] 48% | [7]; at 1.2 µM 4% | [7]; at 3.7 µM 16% | [9]; at 1.2 µM -16% | [9]; at 3.7 µM -27% | [9]; at 11.0 µM 15% | [10]; [17] 15% | [11]; at 1.2 µM -51% | [11]; at 3.7 µM -35% | [11]; at 11.0 µM 43% | [12]; at 1.2 µM 3% | [12]; at 3.7 µM 9% | [13]; at 1.2 µM 0% | [13]; at 3.7 µM 15% | [13]; at 11.0 µM 68% | [15]; at 1.2 µM 3% | [15]; at 3.7 µM 16%

COc1ccc([N+]2=NC(c3ccc([N+](=O)[O-])cc3)=NN(c3ccccc3)C2)cc1
90% (active) and 56% (inactive): [16]; at 100.0 µM
inactive: [1]; at 1.2 µM -3% and -1% | [1]; at 3.7 µM -1% and 1% | [1]; at 11.0 µM 1% and 2% | [1]; at 33.0 µM 37% and 12% | [2]; at 1.2 µM 1% | [2]; at 3.7 µM 0% | [2]; at 11.0 µM -3% and -5% | [2]; at 33.0 µM 1% and -2% | [3]; at 1.2 µM -10% and -9% | [3]; at 3.7 µM -4% and -5% | [3]; at 11.0 µM 3% and 4% | [3]; at 33.0 µM 32% and 9% | [4]; at 1.2 µM -1% | [4]; at 3.7 µM -2% and -6% | [4]; at 11.0 µM -1% and 2% | [4]; at 33.0 µM 43% and -6% | [5]; at 1.2 µM -6% and -5% | [5]; at 3.7 µM -16% | [5]; [17] 8% and 7% | [5]; at 11.0 µM -17% and -13% | [5]; at 33.0 µM 34% and 11% | [5]; [18] 52% and 31% | [6]; at 1.2 µM -5% and -1% | [6]; at 3.7 µM -5% and -2% | [6]; [17] -10% and -3% | [6]; at 11.0 µM -5% and 1% | [6]; at 33.0 µM 6% and 5% | [6]; [18] 21% and 4% | [7]; at 1.2 µM 2% | [7]; at 3.7 µM 1% | [7]; at 11.0 µM 4% and 2% | [7]; at 33.0 µM 14% and 9% | [8]; [17] 2% and -1% | [8]; [18] 22% and 50% | [9]; at 1.2 µM 0% and 5% | [9]; at 3.7 µM -3% and 0% | [9]; at 11.0 µM -7% and 4% | [9]; at 33.0 µM 21% and 9% | [10]; [17] 5% and -13% | [10]; [18] 48% and 43% | [10]; at 50.0 µM 51% and 38.8% | [16]; at 1.2 µM 5% and 1% | [16]; at 3.7 µM 17% and 4% | [16]; [17] 15% and 17% | [16]; at 11.0 µM 17% and 9% | [16]; at 33.0 µM 35% and 5% | [12]; at 1.2 µM 0% | [12]; at 3.7 µM -2% and -3% | [12]; at 11.0 µM -1% and -3% | [12]; at 33.0 µM 14% and 16% | [13]; at 1.2 µM -2% and -3% | [13]; at 3.7 µM 3% and -1% | [13]; at 11.0 µM 8% | [13]; at 33.0 µM 48% and 42% | [14]; [17] 4% and 9% | [14]; [18] 67% and 51% | [15]; at 1.2 µM -8% and -5% | [15]; at 3.7 µM -2% and -3% | [15]; at 11.0 µM 12% and 15% | [15]; at 33.0 µM 34% and 33%
78.8% (active) and 63.6% (inactive): [8]; at 50.0 µM
92% (active) and 59% (inactive): [12]; at 100.0 µM
active: [1]; at 100.0 µM 91% | [2]; at 100.0 µM 94% and 89% | [5]; at 50.0 µM 78.3% and 73.8% | [5]; at 100.0 µM 90% and 88% | [6]; at 50.0 µM 75.2% and 70.8% | [9]; at 100.0 µM 90% and 70% | [16]; [18] 84% and 88% | [16]; at 50.0 µM 90.5% and 91.4% | [13]; at 100.0 µM 93% and 92% | [14]; at 50.0 µM 87.9% and 86.3% | [15]; at 100.0 µM 90% and 87%
93% (active) and 41% (inactive): [4]; at 100.0 µM
82% (active) and 58% (inactive): [3]; at 100.0 µM
91% (active) and 63% (inactive): [7]; at 100.0 µM
92% (active) and 50% (inactive): [6]; at 100.0 µM

CS(=O)(=O)OCCN(CCOS(C)(=O)=O)c1ccc(C=O)cc1
inactive: [1]; at 1.2 µM 11% | [1]; at 3.7 µM 33% | [1]; at 11.0 µM 62% | [2]; at 1.2 µM 0% | [2]; at 3.7 µM -19% | [2]; at 11.0 µM 10% | [2]; at 33.0 µM 28% | [2]; at 100.0 µM 49% | [3]; at 1.2 µM 4% | [3]; at 3.7 µM 6% | [3]; at 11.0 µM 9% | [3]; at 33.0 µM 30% | [3]; at 100.0 µM 51% | [4]; at 1.2 µM 5% | [4]; at 3.7 µM 13% | [4]; at 11.0 µM 32% | [4]; at 33.0 µM 58% | [5]; at 1.2 µM 16% | [5]; at 3.7 µM 34% | [5]; [17] 33% | [5]; at 11.0 µM 60% | [6]; at 1.2 µM 8% | [6]; at 3.7 µM 20%
active: [1]; at 33.0 µM 83% | [1]; at 100.0 µM 91% | [4]; at 100.0 µM 78% | [5]; at 33.0 µM 80% | [5]; [18] 84% | [5]; at 50.0 µM 79.3% | [5]; at 100.0 µM 92%
